# A selection: hits, their analogues and other compounds. The true share with any hit is near 1.7%.
# CTSL1 counter: counter-screen for PFM18AAP inhibitors: inhibitors of F. hepatica cathepsin L1; 0.49% of 300,000 active; inhibition, % at 5.96 µM; recombinant F. hepatica cathepsin L1, Z-Leu-Arg-MCA fluorescence; AID 1906;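 active = inhibition above the mean of all tested compounds plus 3 SD, set per screening campaign, cut at about 17% in these data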;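 note: 0% = plate median of test compound wells and 100% = 1 µM Z-Phe-Ala-diazomethylketone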
# HDAC3 inhib: inhibitors of human histone deacetylase 3; O15379; recombinant HDAC3, fluorogenic peptide/trypsin coupled, fluorescence; inhibition, % at 8.3 µM; 0.15% of 320,000 active; in the data active = inhibition above about 26%, passing the limit was not always enough
# LANA-H2B inh: blocks KSHV LANA binding to histone H2A/H2B. Q9QR71. cell-free LANA-H2A/H2B peptide, fluorescence polarization. inhibition, % (concentration not given with the values). 0.6% of 320,000 active; in the data active = inhibition mostly above about 10%, no sharp cut-off; inactive = mostly below about 6.7%
# m5-HT2A agonist: mouse HTR2A agonism via beta-arrestin recruitment. P35363. CHO-K1 mHTR2A beta-arrestin complementation, luminescence; percent of 30 µM serotonin response. activation, % at 7.6 µM. 0.66% of 360,000 active;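 active = activation above a run cutoff, the mean activation of all tested compounds plus 3 SD, cut at about 14% in these data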;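 note: 0% = plate median of compound wells and 100% = 30 µM serotonin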
# The depositor's hits bear a star; . = no result shown; + = active, no number.
SMILES,CTSL1 counter,HDAC3 inhib,LANA-H2B inh,m5-HT2A agonist
CCNc1c2c3c(cccc3n(C)c1=O)C(=O)c1ccccc1-2,2.1,-12.3,44.2*,.
COc1ccccc1C(=O)NC(CCSC)C(=O)NCC(c1ccco1)N(C)C (configuration not stated),27.4*,3.0,2.5,1.4
NC(=O)C1CCCN(Cc2c(C(=O)N3CCc4ccccc4C3)nc3ccc(Cl)cn23)C1 (configuration not stated),-0.3,0.1,99.3*,-6.1
O=CN1N=C(c2ccccc2)CC1c1ccc(Cl)cc1 (configuration not stated),1.5,1.5,-4.5,0.9
COc1cc(/C=C/C(=O)OCC(=O)NC(=O)NC(C)C)cc(S(=O)(=O)N2CCc3ccccc32)c1OC,-15.6,6.0,26.5*,0.8
CCCNC(=O)CN1C(=O)NC(c2ccccc2)(c2ccccc2)C1=O,-5.7,-11.8,1.7,1.0
COC(=O)c1[nH]c2cc(OC)c(OC)cc2c1NC(=O)CN1C[C@H]2C[C@@H](C1)c1cccc(=O)n1C2,.,-6.0,-1.6,-2.2
COC(=O)c1ccccc1NC(=O)CSCC(=O)Nc1ccccc1,2.1,-0.8,3.9,18.0*
CCOC(=O)c1cc(CC)sc1NC(=O)COC(=O)C1CCC1,-3.3,2.7,3.6,-2.6
Cc1ccc(C(C(=O)NC(C)(C)C)N(CC2CCCO2)C(=O)CCC(=O)Nc2ccccn2)cc1 (configuration not stated),-2.6,0.2,22.3*,4.4
Cc1ccc(OCCN(C)C(=O)c2cc(COc3ccc(F)cc3F)on2)cc1,2.7,3.0,172.8*,-4.7
CN(C1=C(NC(=O)c2ccccc2)C(=O)c2ccccc2C1=O)C1CCS(=O)(=O)C1 (configuration not stated),21.6*,8.7,-7.6,-2.6
COCCCn1c(=S)[nH]c(C)c(C)c1=O,0.3,16.2,-1.5,1.4
Cn1c(SCc2cccc(F)c2)nnc1-c1cnccn1,54.2*,4.1,-2.2,-1.7
Cc1csc(=O)n1CCC(=O)OCC(=O)Nc1ccc(Cl)cn1,-4.1,3.0,-4.8,-5.0
CC(C)CN(CCNC(=O)CN1C(=O)COc2ccc(S(=O)(=O)N3CCC(C)CC3)cc21)CC(C)C,19.9*,-5.1,-2.5,-5.9
CC(C)C(NC(=O)c1ccco1)C(=O)NCC(c1ccco1)N(C)C (configuration not stated),63.1*,0.0,2.2,-0.6
O=C(CSc1nc2ccc(Nc3nc(N4CCOCC4)nc(N4CCOCC4)n3)cc2s1)Nc1ccccc1Cl,.,-5.8,-1.2,7.1
CCN(C[C@H]1N[C@@](Cc2ccccc2)(C(=O)OC)[C@H]2C(=O)N(Cc3ccccc3)C(=O)[C@@H]12)C(=O)COc1ccccc1,.,1.2,+,2.5
C=CCn1c(SCC(C)=O)nc2scc(-c3ccco3)c2c1=O,23.2*,-3.5,-0.9,0.6
CC(=O)Nc1ccc(C(=O)OCCc2ccccc2)cc1,3.7,5.4,14.7*,-12.5
CC(C)(C)C1CCC(=NNC(=S)Nc2cccnc2)CC1 (configuration not stated),19.1*,0.8,-1.5,-4.0
CC1CCCN(Cc2c(C(=O)N3CCc4ccccc4C3)nc3ccc(Cl)cn23)C1 (configuration not stated),3.2,0.7,-0.3,0.2
COc1ccc(C2CC(O)(c3ccccc3)Oc3cc(OC)c(OC)c(OC)c32)cc1 (configuration not stated),-0.9,40.8*,0.2,-1.2
CCn1cc(C(=O)O)c(=O)c2cc(F)c(N3CCN(C)CC3)cc21,6.7,-8.1,2.5,-0.4
SMILES,CTSL1 counter,HDAC3 inhib,LANA-H2B inh,m5-HT2A agonist
O=C(NCCC(=O)N(Cc1ccco1)Cc1cccs1)c1ccc(Br)cc1,.,2.3,2.1,-9.9
CCOC(=O)/C=C/C(=O)Nc1ccc(Oc2ccccc2)cc1,31.3*,11.2,-1.7,-6.9
C=CCC1NS(=O)(=O)OCC1NC(=O)OCC(Cl)(Cl)Cl (configuration not stated),20.0*,-0.4,-3.8,7.5
FC(F)(F)c1cccc(-c2nnc(-c3ccccc3)c(N3CCOCC3)n2)c1,17.4*,2.6,0.4,-3.4
O=Cc1c[nH]c2ccc(OCc3ccccc3)cc12,.,-4.4,0.3,0.4
CN1CC=C2C(C#N)=C(N)C(C#N)(C#N)[C@H](c3ccoc3)[C@H]2C1,5.0,-13.2,18.4*,2.9
CC1(c2ccc(Cl)cc2Cl)NC(=O)N(CC(=O)NC2CCCCC2)C1=O (configuration not stated),.,-4.0,4.8,-2.4
CSCCC(NS(=O)(=O)c1ccc2c(c1)oc(=O)n2C)C(=O)NC1CCC(C)CC1 (configuration not stated),-4.0,2.6,4.5,1.9
COc1ccc(/C=C\C(=O)O[C@@H]2C(O)C(O[C@@H]3OC(C)[C@H](O[C@@H]4OCC(O[C@H]5O[C@H](CO)[C@@H](O)C(O)C5O)C(O)C4O)C(O)C3O)[C@H](OC(=O)[C@]34CCC(C)(C)C[C@@H]3C3=CCC5[C@@]6(C)CC(O)C(O[C@@H]7OC(CO)C(O)[C@H](O)[C@H]7O)[C@@](C)(C(=O)O)C6CC[C@@]5(C)[C@]3(CO)CC4)O[C@H]2C)cc1 (some centres not stated),.,16.2,-0.8,15.9*
Cc1ccc(-c2noc(C3CCCN(C(=O)c4cccc(F)c4)C3)n2)cc1 (configuration not stated),3.4,4.0,16.2*,0.6
Oc1cccc(/C=N/NC(=S)Nc2cccnc2)c1O,0.2,-7.5,197.2*,6.5
C=CCN(C(=O)CSC1=NC(=O)CN1C(C)=O)c1nc(C)c(-c2ccccc2)s1,18.9*,68.1*,2.8,0.0
Oc1oc(-c2ccccc2Br)nc1C=Nc1ccc(Br)cn1,62.6*,-4.3,6.0,-0.2
CCOC(=O)[C@]12CCCC=C1N(Cc1cccc3ccccc13)C(=O)[C@H](CC(=O)NCC1CCCCC1)C2,.,.,.,0.9
CCCCC/C(=N\NC(=O)Nc1ccccc1)c1ccccc1,25.4*,-5.8,3.0,-4.1
Cc1nc2ccccc2c(=O)n1/N=C/c1ccncc1,18.4*,1.1,-2.2,-0.8
C=CCC1NS(=O)(=O)OCC1C(C)C (configuration not stated),-0.9,0.4,-0.8,-1.4
CCCC(=O)Nc1ccc(NC(=O)c2ccccc2OC)cn1,0.6,7.0,-0.9,0.1
CCOc1ccc(-n2c(=O)c3sccc3n(CC(=O)NC3CCCCC3)c2=O)cc1,-0.6,-2.8,28.6*,0.7
Cc1ccc(NC(=O)CCC(=O)N2CCN(S(=O)(=O)c3ccc(C)cc3)CC2)cc1,.,1.6,1.5,-2.2
C#CCOCCOCCOCCNc1nc(N2CCN(C(=O)[C@H]([C@@H](C)CC)n3cc([C@@H](N)CC(C)C)nn3)CC2)nc(N2CCN(C(=O)[C@H](Cc3cc4ccccc4[nH]3)n3cc([C@@H](N)Cc4ccc(O)cc4)nn3)CC2)n1,10.9,-8.0,-1.9,.
O=C(NNS(=O)(=O)c1ccc(Br)cc1)c1cccs1,1.3,-7.5,16.6*,2.4
COc1ccc(-c2cc(C(=O)Nc3cc(S(N)(=O)=O)ccc3C)c3ccccc3n2)cc1OC,22.0*,-22.7,-8.7,-4.9
Cc1cc(C)cc(N(C(=O)CCC(=O)Nc2cc(C)on2)C(C(=O)NC2CCCC2)c2ccco2)c1 (configuration not stated),0.6,9.3,0.7,0.5
Oc1ccc(/C=N/NC(=S)Nc2cccnc2)c(O)c1O,.,.,.,3.4
SMILES,CTSL1 counter,HDAC3 inhib,LANA-H2B inh,m5-HT2A agonist
Cc1ccc(N(C)C2=NC(=O)CS2)cc1Cl,-0.2,5.4,1.3,5.4
COc1cc(C[C@@H]2C(=O)OC[C@H]2Cc2ccc(OC)c(OC)c2)ccc1O,.,4.3,-0.1,16.1*
C[C@H](NC(=O)c1nc[nH]c1C(=O)NCCCCCN)C(=O)OCc1ccccc1,-0.3,1.7,-1.9,6.2
Cc1csc(CN(C)C(=O)C2CCC(=O)N(CCN(C)C)C2)n1 (configuration not stated),19.1*,-2.4,3.1,-3.0
C#CCOCCOCCOCCNc1nc(N2CCN(C(=O)CCCCCCCCCCNC(=O)[C@H]([C@@H](C)CC)n3cc(CCCCN=C(N)N)nn3)CC2)nc(N2CCN(C(=O)CCCCCCCCCCNC(=O)[C@H](CCCN=C(N)N)n3cc(C[C@@H](C)CC)nn3)CC2)n1,1.8,-8.5,-76.0,.
O=C(NC(=S)Nc1ccccc1Br)C1CCC1,-1.6,0.8,-4.4,8.2

# Compound activity as filed in PubChem BioAssay.
